Experimental data from PubChem BioAssay (Tox21).
Records with an inconclusive call do not appear. Active and inactive are the calls of the source. Unless noted, calls come from the whole dose curve.

What was measured:
[1] = Nuclear factor erythroid 2-related factor 2/antioxidant responsive element (Nrf2/ARE) small molecule agonists: qHTS cell viability counter screen in human keratinocytes (AID 1919968; active = well fitted curve in the direction sought with a large enough effect in the repeat runs; an effect the other way counts as inactive or inconclusive; note: nearly all actives have a fitted effect of over 55% in size)
In short: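 After a 5 h attachment period, ARE-reporter keratinocytes were dosed with compounds in DMSO and then cultured 23 h at 37 C. Cell viability came from CellTiter-Fluor signal read after a further 1 h.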

[2] = Nuclear factor erythroid 2-related factor 2/antioxidant responsive element (Nrf2/ARE) small molecule agonists: luciferase reporter gene qHTS assay in human keratinocytes (AID 1919969); note: nearly all actives have a fitted effect of over 35% in size
[3] = target: Gonadotropin-releasing hormone receptor (Homo sapiens) (UniProt P30968); test: Human gonadotropin-releasing hormone receptor (GnRHR) small molecule agonists, calcium flux assay in GnRHR-HEK293 cells (AID 1920063); note: nearly all actives have a fitted effect of over 35% in size
Chain of Gonadotropin-releasing hormone receptor (Homo sapiens) (P30968 whole entry, looked up): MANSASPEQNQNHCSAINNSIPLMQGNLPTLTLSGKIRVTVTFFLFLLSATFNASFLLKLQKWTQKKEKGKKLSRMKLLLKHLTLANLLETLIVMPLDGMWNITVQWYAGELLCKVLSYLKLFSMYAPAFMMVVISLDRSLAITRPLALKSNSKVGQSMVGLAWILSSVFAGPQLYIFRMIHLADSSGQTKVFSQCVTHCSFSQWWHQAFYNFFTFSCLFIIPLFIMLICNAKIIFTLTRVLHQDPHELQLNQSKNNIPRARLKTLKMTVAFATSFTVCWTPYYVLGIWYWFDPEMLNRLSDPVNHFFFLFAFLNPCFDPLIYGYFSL
In short: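 We seeded human GnRHR-expressing HEK293 cells for 18 hours, loaded them with calcium dye for an hour at 37 C, added test compounds, and recorded fluorescence intensity kinetically for three minutes.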

[4] = target: KiSS-1 receptor (Homo sapiens) (UniProt Q969F8); test: Human kisspeptin (KISS1R) small molecule agonists, calcium flux assay in KISS1R-HEK293 cells (AID 1920064; active = well fitted curve in the direction sought with a large enough effect in the repeat runs; an effect the other way counts as inactive or inconclusive)
Chain of KiSS-1 receptor (Homo sapiens) (Q969F8 whole entry, looked up): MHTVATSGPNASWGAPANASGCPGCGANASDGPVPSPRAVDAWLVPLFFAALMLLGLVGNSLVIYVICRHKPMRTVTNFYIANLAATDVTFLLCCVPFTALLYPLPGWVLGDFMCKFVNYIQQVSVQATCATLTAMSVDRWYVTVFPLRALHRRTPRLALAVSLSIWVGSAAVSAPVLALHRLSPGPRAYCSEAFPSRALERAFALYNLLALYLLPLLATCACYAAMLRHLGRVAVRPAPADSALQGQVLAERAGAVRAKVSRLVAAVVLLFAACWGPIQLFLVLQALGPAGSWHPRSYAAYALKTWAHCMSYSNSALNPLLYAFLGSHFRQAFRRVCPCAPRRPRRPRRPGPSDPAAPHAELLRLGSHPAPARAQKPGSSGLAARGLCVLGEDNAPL
In short: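 Kinetic calcium assay, 1 s sampling over 3 min at Ex/Em 480/540, in HEK293 cells engineered with human KISS1R; compounds delivered in DMSO after 1 h dye loading.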

[5] = G protein-coupled receptor (GPCR) small molecule agonists, calcium flux assay: HEK293 wild type cell line counter screen (AID 1920065)
In short: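 Calcium-sensitive dye, loaded 1 h at 37 C into cells cultured 18 h, reports compound-evoked calcium release as fluorescence (Ex/Em 480/540), measured over 3 min. Agonist mode; 15-point titrations, triplicate.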

[6] = p53 small molecule agonists, cell-based qHTS assay with human liver microsomes (AID 1963577)
In short: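 Cells carrying a p53-responsive bla reporter were rested 5 h (37 C, 5% CO2) before compound transfer. Human liver microsomes plus NADPH, 0.5 mg/mL final apiece, supplied metabolism during the 16 h 37 C exposure.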

[7] = p53 small molecule agonists, cell-based qHTS assay with rat liver microsomes (AID 1963578)
In short: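 Fluorescence from a beta-lactamase reporter under a p53 response element was measured after cells had been incubated 16 h at 37 C with test compound and rat liver microsomes plus NADPH (0.5 mg/mL final each).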

[8] = p53 small molecule agonists, cell-based qHTS assay with human liver microsomes: qHTS cell viability counter screen (AID 1963579); note: nearly all actives have a fitted effect of over 45% in size
In short: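 Seed p53RE-bla cells at 4,000 per well; incubate 5 h at 37 C; add compound, human liver microsomes and NADPH; incubate 16 h at 37 C; add CellTiter-Glo; after 30 min at room temperature, read luminescence.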

[9] = p53 small molecule agonists, cell-based qHTS assay with rat liver microsomes: qHTS cell viability counter screen (AID 1963580); note: nearly all actives have a fitted effect of over 45% in size
In short: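 In HCT-116 cells carrying a p53 response element-bla reporter, compounds were metabolically activated in situ by rat liver microsomes with NADPH over 16 h. Cell ATP content then served as the cytotoxicity measure.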

[10] = p53 small molecule agonists, cell-based qHTS assay: qHTS cell viability counter screen (AID 1963581); note: nearly all actives have a fitted effect of over 45% in size
In short: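 Following 5 h attachment, HCT-116 p53RE-bla cells took up compound for 16 h at 37 C; the reporter was read with B/G FRET substrate (2 h RT), and viability then via CellTiter-Glo ATP luminescence.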

[11] = p53 small molecule agonists, cell-based qHTS assay (AID 1963582; active = well fitted activation curve with a large enough effect in the signal ratio in the repeat runs, not every such curve was filed as active; the % refers to the signal ratio)
In short: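 In this cell-based concentration-response screen, a p53 response element drives beta-lactamase; cells received DMSO-borne compounds after 5 h culture and were incubated a further 16 h before FRET substrate development.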

[12] = target: 5-hydroxytryptamine receptor 2A (Homo sapiens) (UniProt P28223); test: 5-hydroxytryptamine receptor 2A (HTR2A) small molecule antagonists, cell-based qHTS assay (AID 1963586); note: nearly all actives have a fitted effect of over 45% in size
Chain of 5-hydroxytryptamine receptor 2A (Homo sapiens) (P28223 whole entry, looked up): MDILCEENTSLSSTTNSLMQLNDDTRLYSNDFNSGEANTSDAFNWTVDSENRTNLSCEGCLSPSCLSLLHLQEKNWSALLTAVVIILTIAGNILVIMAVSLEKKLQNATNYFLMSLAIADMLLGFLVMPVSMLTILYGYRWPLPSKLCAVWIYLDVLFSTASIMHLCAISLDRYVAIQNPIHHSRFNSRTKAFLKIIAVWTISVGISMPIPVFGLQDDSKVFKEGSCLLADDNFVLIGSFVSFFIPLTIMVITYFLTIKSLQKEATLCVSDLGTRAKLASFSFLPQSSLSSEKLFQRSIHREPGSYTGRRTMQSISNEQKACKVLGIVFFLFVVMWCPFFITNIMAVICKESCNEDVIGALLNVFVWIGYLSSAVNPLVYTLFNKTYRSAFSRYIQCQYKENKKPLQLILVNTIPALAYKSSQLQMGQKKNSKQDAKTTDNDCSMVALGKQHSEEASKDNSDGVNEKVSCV
In short: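 Antagonist-mode intracellular calcium assay: DOI (4 nM) added after 5 min compound pre-incubation at room temperature to dye-loaded HTR2A-CHO cells. Fluorescence followed for 3 min, sampled every second.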

[13] = target: 5-hydroxytryptamine receptor 2A (Homo sapiens) (UniProt P28223); test: 5-hydroxytryptamine receptor 2A (HTR2A) small molecule agonists, cell-based qHTS assay (AID 1963587); note: nearly all actives have a fitted effect of over 30% in size
In short: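 HTR2A-CHO cells, plated 18 h at 37 C/5% CO2, dye-loaded 1 h at 37 C; compounds in DMSO added by pin tool (agonist mode). Intracellular calcium flux read as kinetic fluorescence on FDSS over 2 min at 1 s intervals.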

[14] = target: Muscarinic acetylcholine receptor M1 (Homo sapiens) (UniProt P11229); test: Cholinergic receptor muscarinic 1 (CHRM1) small molecule antagonists, cell-based qHTS assay (AID 1963588); note: nearly all actives have a fitted effect of over 40% in size
Chain of Muscarinic acetylcholine receptor M1 (Homo sapiens) (P11229 whole entry, looked up): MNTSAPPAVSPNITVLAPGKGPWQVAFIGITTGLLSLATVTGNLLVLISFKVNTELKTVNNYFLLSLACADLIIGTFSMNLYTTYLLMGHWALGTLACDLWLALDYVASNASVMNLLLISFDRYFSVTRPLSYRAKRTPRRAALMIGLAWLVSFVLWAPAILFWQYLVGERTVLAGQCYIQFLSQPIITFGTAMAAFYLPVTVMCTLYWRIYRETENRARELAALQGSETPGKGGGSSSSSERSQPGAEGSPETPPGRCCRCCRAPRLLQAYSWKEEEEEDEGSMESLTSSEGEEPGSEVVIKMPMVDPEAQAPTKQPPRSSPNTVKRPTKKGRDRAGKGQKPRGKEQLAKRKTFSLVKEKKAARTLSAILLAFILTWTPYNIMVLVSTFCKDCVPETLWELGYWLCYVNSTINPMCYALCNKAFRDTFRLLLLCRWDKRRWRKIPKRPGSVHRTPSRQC
In short: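 CHRM1-CHO calcium-flux assay, antagonist mode. Cells were seeded 18 h, dye-loaded 1 h at 37 C and given compound for 5 min at RT, then acetylcholine was added at 50nM. FDSS fluorescence was read 3 min; 15 concentrations, three runs.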

[15] = target: Muscarinic acetylcholine receptor M1 (Homo sapiens) (UniProt P11229); test: Cholinergic receptor muscarinic 1 (CHRM1) small molecule agonists, cell-based qHTS assay (AID 1963589); note: nearly all actives have a fitted effect of over 35% in size
In short: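 Measures agonist-induced intracellular calcium rise. Stable human CHRM1 CHO line, 1 h dye load at 37 C, compounds from DMSO, kinetic fluorescence read.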

[16] = cAMP Responsive Elements (CRE) small molecule agonists, cell-based qHTS assay (AID 1963590)
In short: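 A CRE-responsive beta-lactamase reporter in HEK 293T cells was used. Treatment ran 3 h at 37 C; detection used LiveBLAzer B/G FRET substrate for 2 h at room temperature.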

[17] = cAMP Responsive Elements (CRE) small molecule antagonists, cell-based qHTS assay (AID 1963591; active = well fitted inhibition curve with a large enough effect in the signal ratio in the repeat runs, not every such curve was filed as active; the % refers to the signal ratio)
In short: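 HEK293T cells carrying a CRE-driven beta-lactamase reporter receive compound and NKH477 (0.25 uM final) for 3 h. Fluorescence from LiveBLAzer B/G FRET substrate is read after 2 h at room temperature.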

[18] = target: Beta-2 adrenergic receptor (Homo sapiens) (UniProt P07550); test: Adrenergic beta2 receptor (ADRB2) small molecule antagonists, cell-based qHTS assay (AID 1963592); note: series mostly up to about 92 µM; nearly all actives have a fitted effect of over 50% in size
Chain of Beta-2 adrenergic receptor (Homo sapiens) (P07550 whole entry, looked up): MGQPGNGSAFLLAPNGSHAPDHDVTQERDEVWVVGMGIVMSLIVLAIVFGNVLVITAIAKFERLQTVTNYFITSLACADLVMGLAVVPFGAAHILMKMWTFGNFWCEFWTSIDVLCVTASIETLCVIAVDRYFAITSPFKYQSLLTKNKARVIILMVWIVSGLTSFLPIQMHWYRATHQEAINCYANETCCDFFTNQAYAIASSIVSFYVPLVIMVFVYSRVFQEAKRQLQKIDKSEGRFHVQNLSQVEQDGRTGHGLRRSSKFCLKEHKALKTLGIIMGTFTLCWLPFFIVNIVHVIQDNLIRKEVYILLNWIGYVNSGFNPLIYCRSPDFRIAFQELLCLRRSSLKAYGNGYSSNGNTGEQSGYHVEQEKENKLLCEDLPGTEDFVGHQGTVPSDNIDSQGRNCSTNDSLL
In short: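 Cells (CHO, stable ADRB2 overexpression) incubated 18-20hr at 37C; compounds added from DMSO; agonist mix (1nM isoproterenol, 100uM IBMX, 25uM Ro-20-1724) added; 0.5hr RT; d2-cAMP and anti-cAMP-cryptate added; 1hr RT; 665/615 nm read.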

[19] = target: Beta-2 adrenergic receptor (Homo sapiens) (UniProt P07550); test: Adrenergic beta2 receptor (ADRB2) small molecule agonists, cell-based qHTS assay (AID 1963593);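 note: CHO cells stably overexpressing human ADRB2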
In short: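 CHO cells stably over-expressing ADRB2 were plated overnight at 37C, then dosed with compounds plus a stimulation mix containing 100uM IBMX and 25uM Ro-20-1724 for 0.5hr at room temperature. cAMP was measured by HTRF competition, 1hr.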

[20] = target: D(2) dopamine receptor (Homo sapiens) (UniProt P14416); test: Dopamine D2 receptor (DRD2) small molecule agonists, cell-based qHTS assay (AID 1963594); note: nearly all actives have a fitted effect of over 35% in size
Chain of D(2) dopamine receptor (Homo sapiens) (P14416 whole entry, looked up): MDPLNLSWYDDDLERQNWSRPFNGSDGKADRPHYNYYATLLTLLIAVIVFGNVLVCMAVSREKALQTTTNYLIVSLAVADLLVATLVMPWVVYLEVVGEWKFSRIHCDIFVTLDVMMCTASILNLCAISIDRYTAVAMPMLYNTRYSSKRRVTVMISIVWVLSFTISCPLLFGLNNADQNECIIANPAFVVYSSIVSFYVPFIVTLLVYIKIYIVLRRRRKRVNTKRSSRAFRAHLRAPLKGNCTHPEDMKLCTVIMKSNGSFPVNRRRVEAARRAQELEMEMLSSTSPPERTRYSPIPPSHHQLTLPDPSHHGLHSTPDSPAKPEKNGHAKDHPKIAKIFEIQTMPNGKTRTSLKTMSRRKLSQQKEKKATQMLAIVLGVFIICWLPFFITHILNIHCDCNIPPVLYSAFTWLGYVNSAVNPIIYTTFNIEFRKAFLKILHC
In short: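 HEK293 cells stably expressing DRD2 were cultured 24 h at 37 C, then given Ro20-1724 (0.1 mM final) and compounds for 10 min at room temperature. NKH477 (200nM) was then added for 30 min. cAMP was read by HTRF.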
% is set by controls: 0 for no effect and ±100 for the full control effect.

CC(=O)CC(C)=O
inactive: Potency [1] | Potency [2] | Potency [3] | Potency [4] | Potency [5] | Potency [6] | Potency [7] | Potency [8] | Potency [9] | Potency [10] | Potency [11] | Potency [12] | Potency [13] | Potency [14] | Potency [15] | Potency [16] | Potency [17] | Potency [18] | Potency [19] | Potency [20]

O=C(CCN1CCN(CCO)CC1)N1c2ccccc2Sc2ccc(C(F)(F)F)cc21
inactive: Potency [1] | Potency [2] | Potency [3] | Potency [4] | Potency [5] | Potency [6] | Potency [7] | Potency [8] | Potency [9] | Potency [10] | Potency [11] | Potency [12] | Potency [13] | Potency [14] | Potency [15] | Potency [16] | Potency [17] | Potency [18] | Potency [19] | Potency [20]

C=CC(=O)OCCOC1C2CCC1C1CC=CC12 (stereo not given)
inactive: activity change, negative = cytotoxicity [1] 0.243% [at 19 µM] | activity, positive = activation [2] -2.46% [at 19 µM] | activity change [3] -0.687% [at 11.8 µM, active compounds read high] | activation [4] 0.154% [at 15.8 µM] | activation [5] 0.0334% [at 11.8 µM] | activation [6] -3.49% [at 13.5 µM] | activation [7] -1.33% [at 13.6 µM] | activity change, negative = cytotoxicity [8] -0.599% [at 13.5 µM] | activity change, negative = cytotoxicity [9] -0.677% [at 13.5 µM] | activity change, negative = cytotoxicity [10] 10.1% [at 13.5 µM] | activation [11] -0.725% [at 13.5 µM] | activity, negative = inhibition [12] 14.3% [at 12.7 µM] | activation [13] -3.51% [at 15.9 µM] | activity, negative = inhibition [14] 1.12% [at 12.6 µM] | activation [15] 0.0965% [at 15.8 µM] | activation [16] -0.462% [at 19 µM] | activity change, negative = inhibition [17] -8.52% [at 18.9 µM] | activity change, negative = inhibition [18] -1.49% [at 19 µM] | activation [19] -22.8% [at 19 µM] | activation [20] -2.06% [at 19 µM]

CC(C)(O)Cc1ccccc1
inactive: Potency [1] | Potency [2] | Potency [3] | Potency [4] | Potency [5] | Potency [6] | Potency [7] | Potency [8] | Potency [9] | Potency [10] | Potency [11] | Potency [12] | Potency [13] | Potency [14] | Potency [15] | Potency [16] | Potency [17] | Potency [18] | Potency [19] | Potency [20]

CC1CCc2nccnc21 (stereo not given)
inactive: Potency [1] | Potency [2] | Potency [3] | Potency [4] | Potency [5] | Potency [6] | Potency [7] | Potency [8] | Potency [9] | Potency [10] | Potency [11] | Potency [12] | Potency [13] | Potency [14] | Potency [15] | Potency [16] | Potency [17] | Potency [18] | Potency [19] | Potency [20]

CNC(=O)c1c(I)c(NC(C)=O)c(I)c(C(=O)O)c1I
inactive: Potency [1] | Potency [2] | Potency [3] | Potency [4] | Potency [5] | Potency [6] | Potency [7] | Potency [8] | Potency [9] | Potency [10] | Potency [11] | Potency [12] | Potency [13] | Potency [14] | Potency [15] | Potency [16] | Potency [17] | Potency [18] | Potency [19] | Potency [20]

CC(CO)Oc1ccccc1 (stereo not given)
inactive: Potency [1] | Potency [2] | Potency [3] | Potency [4] | Potency [5] | Potency [6] | Potency [7] | Potency [8] | Potency [9] | Potency [10] | Potency [11] | Potency [12] | Potency [13] | Potency [14] | Potency [15] | Potency [16] | Potency [17] | Potency [18] | Potency [19] | Potency [20]

O=C(O)c1cccnc1C(=O)O
inactive: Potency [1] | Potency [2] | Potency [3] | Potency [4] | Potency [5] | Potency [6] | Potency [7] | Potency [8] | Potency [9] | Potency [10] | Potency [11] | Potency [12] | Potency [13] | Potency [14] | Potency [15] | Potency [16] | Potency [17] | Potency [18] | Potency [19] | Potency [20]

Cc1ccc(C(=O)C(=O)O)cc1C
inactive: Potency [1] | Potency [2] | Potency [3] | Potency [4] | Potency [5] | Potency [6] | Potency [7] | Potency [8] | Potency [9] | Potency [10] | Potency [11] | Potency [12] | Potency [13] | Potency [14] | Potency [15] | Potency [16] | Potency [17] | Potency [18] | Potency [19] | Potency [20]

CCC(N)(CO)CO
inactive: Potency [1] | Potency [2] | Potency [3] | Potency [4] | Potency [5] | Potency [6] | Potency [7] | Potency [8] | Potency [9] | Potency [10] | Potency [11] | Potency [12] | Potency [13] | Potency [14] | Potency [15] | Potency [16] | Potency [17] | Potency [18] | Potency [19] | Potency [20]

CCC1COC(=O)O1 (stereo not given)
inactive: Potency [1] | Potency [2] | Potency [3] | Potency [4] | Potency [5] | Potency [6] | Potency [7] | Potency [8] | Potency [9] | Potency [10] | Potency [11] | Potency [12] | Potency [13] | Potency [14] | Potency [15] | Potency [16] | Potency [17] | Potency [18] | Potency [19] | Potency [20]

CCC(CC)C(C)CCOC(C)=O (stereo not given)
inactive: Potency [1] | Potency [2] | Potency [3] | Potency [4] | Potency [5] | Potency [6] | Potency [7] | Potency [8] | Potency [9] | Potency [10] | Potency [11] | Potency [12] | Potency [13] | Potency [14] | Potency [15] | Potency [16] | Potency [17] | Potency [18] | Potency [19] | Potency [20]

CC1(C)C(=O)N(Br)C(=O)N1Cl
inactive: Potency [1] | Potency [2] | Potency [3] | Potency [4] | Potency [5] | Potency [6] | Potency [7] | Potency [8] | Potency [9] | Potency [10] | Potency [11] | Potency [12] | Potency [13] | Potency [14] | Potency [15] | Potency [16] | Potency [17] | Potency [18] | Potency [19] | Potency [20]
